In PubChem BioAssay (NCI):
About 83,000 compounds went through this panel and 20% of them were active in at least one assay; those are over-represented in the sample as a whole.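 Single-concentration screen, 48 h exposure, 96-well plates. Endpoint: percent growth. Below 10 = active.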 Active and inactive are the calls of the source.

Key:
Experiment in all cases: NCI-60 one-dose screen, 48 h (100 = growth as untreated, 0 = no growth, -100 = all killed)
Settings in all cases: 10 µM unless noted
DU-145 prostate = system: DU-145 prostate
K-562 leukemia = system: K-562 leukemia
MALME-3M melanoma = system: MALME-3M melanoma
MDA-MB-231 breast = system: MDA-MB-231 breast
RXF 393 renal = system: RXF 393 renal
SF-268 CNS = system: SF-268 CNS
SF-295 CNS = system: SF-295 CNS
SF-539 CNS = system: SF-539 CNS
UACC-257 melanoma = system: UACC-257 melanoma
M14 melanoma = system: M14 melanoma
HCT-15 colon = system: HCT-15 colon
HT29 colon = system: HT29 colon
SNB-75 CNS = system: SNB-75 CNS
SNB-19 CNS = system: SNB-19 CNS
U251 CNS = system: U251 CNS
PC-3 prostate = system: PC-3 prostate
SK-MEL-5 melanoma = system: SK-MEL-5 melanoma
UACC-62 melanoma = system: UACC-62 melanoma
LOX IMVI melanoma = system: LOX IMVI melanoma
SK-MEL-28 melanoma = system: SK-MEL-28 melanoma

Measured: growth

CN(C)c1ccc(/C=C(\C#N)c2nc3ccccc3n2C)cc1
active: RXF 393 renal 3.51% | SNB-75 CNS 7.56%
inactive: DU-145 prostate 25.7% | K-562 leukemia 32% | MALME-3M melanoma 61.7% | MDA-MB-231 breast 48.8% | SF-268 CNS 52.6% | SF-295 CNS 13.1% | SF-539 CNS 11.6% | UACC-257 melanoma 43.9% | M14 melanoma 34.4% | HCT-15 colon 28.5% | HT29 colon 13.7% | SNB-19 CNS 68.6% | U251 CNS 30.3% | PC-3 prostate 35.7% | SK-MEL-5 melanoma 14.5% | UACC-62 melanoma 35% | LOX IMVI melanoma 46.2%

O=C(Cn1nncc1CN1C(=O)CSC1=O)Nc1ccc(F)cc1
inactive: DU-145 prostate 105% | K-562 leukemia 104% | MALME-3M melanoma 97.5% | MDA-MB-231 breast 109% | RXF 393 renal 108% | SF-268 CNS 94.7% | SF-295 CNS 103% | SF-539 CNS 97.8% | UACC-257 melanoma 107% | M14 melanoma 102% | HCT-15 colon 102% | HT29 colon 105% | SNB-75 CNS 85.9% | SNB-19 CNS 101% | U251 CNS 104% | PC-3 prostate 101% | SK-MEL-5 melanoma 99.5% | UACC-62 melanoma 93.5% | LOX IMVI melanoma 94.9%

FC(F)(F)c1ccc(/C=N/Nc2nnc3n2N=C(c2ccc(Cl)cc2)CS3)cc1
active: RXF 393 renal 3.04% | SNB-75 CNS -24.9%
inactive: DU-145 prostate 53.7% | K-562 leukemia 80.9% | MALME-3M melanoma 16.3% | MDA-MB-231 breast 56.2% | SF-268 CNS 36.8% | SF-295 CNS 47.6% | SF-539 CNS 54.8% | UACC-257 melanoma 46.9% | M14 melanoma 74.4% | HCT-15 colon 79.9% | HT29 colon 70.1% | SNB-19 CNS 20.3% | U251 CNS 60.4% | PC-3 prostate 53.1% | SK-MEL-5 melanoma 76.4% | UACC-62 melanoma 55.1% | LOX IMVI melanoma 82.8%

Nc1nc2c(c3ncccc13)C(c1ccccc1)Cc1ncccc1-2 (stereo not given)
inactive: DU-145 prostate 103% | K-562 leukemia 27.1% | MALME-3M melanoma 76.1% | MDA-MB-231 breast 65.9% | RXF 393 renal 99.3% | SF-268 CNS 86.4% | SF-295 CNS 67.4% | SF-539 CNS 78.1% | UACC-257 melanoma 93.1% | M14 melanoma 44.8% | HCT-15 colon 46.1% | HT29 colon 56.9% | SNB-75 CNS 71.2% | SNB-19 CNS 91.8% | U251 CNS 72.2% | PC-3 prostate 73.9% | SK-MEL-5 melanoma 53.1% | UACC-62 melanoma 59.4% | LOX IMVI melanoma 70.9% | SK-MEL-28 melanoma 83.5%

COc1ccc(/C=C2\Cc3c(Br)cccc3C2=O)c(OC)c1
inactive: DU-145 prostate 87.4% | K-562 leukemia 64% | MALME-3M melanoma 60.2% | MDA-MB-231 breast 58% | RXF 393 renal 80.9% | SF-268 CNS 73.6% | SF-295 CNS 67.5% | SF-539 CNS 73.4% | UACC-257 melanoma 98.2% | M14 melanoma 47% | HCT-15 colon 51.1% | HT29 colon 64.4% | SNB-75 CNS 70.7% | SNB-19 CNS 53.3% | U251 CNS 55.6% | PC-3 prostate 81.1% | SK-MEL-5 melanoma 47.9% | UACC-62 melanoma 38.9% | LOX IMVI melanoma 59.9% | SK-MEL-28 melanoma 64.3%

CNC(=O)c1cc(Oc2ccc(NC(=O)c3[nH]c(SC)nc3-c3ccc(F)cc3)cc2)ccn1
active: K-562 leukemia 7.07% | MALME-3M melanoma -7.31% | UACC-62 melanoma 5.44%
inactive: DU-145 prostate 59.6% | MDA-MB-231 breast 62.9% | RXF 393 renal 70.9% | SF-268 CNS 72.5% | SF-295 CNS 46.3% | SF-539 CNS 65.5% | UACC-257 melanoma 33.1% | M14 melanoma 12.7% | HCT-15 colon 72.5% | HT29 colon 12.8% | SNB-75 CNS 78.7% | SNB-19 CNS 99.3% | U251 CNS 84.6% | PC-3 prostate 33.2% | SK-MEL-5 melanoma 23.3% | LOX IMVI melanoma 57.7% | SK-MEL-28 melanoma 22.3%

Clc1ccc(Nc2ncnc3c2sc2ncccc23)c(Cl)c1
active: SF-539 CNS 6.17% | M14 melanoma -25.6% | LOX IMVI melanoma 4.08%
inactive: DU-145 prostate 20.1% | K-562 leukemia 43.4% | MALME-3M melanoma 58.2% | MDA-MB-231 breast 61.1% | RXF 393 renal 34% | SF-268 CNS 18.4% | SF-295 CNS 17.9% | UACC-257 melanoma 39.3% | HCT-15 colon 47.7% | HT29 colon 39.4% | SNB-75 CNS 42.3% | SNB-19 CNS 27.4% | U251 CNS 27% | PC-3 prostate 49.5% | SK-MEL-5 melanoma 28% | UACC-62 melanoma 12.7% | SK-MEL-28 melanoma 65.9%

CCCc1n(Cc2ccc3ccccc3n2)cc[n+]1Cc1ccc2ccccc2c1
inactive: DU-145 prostate 28.6% | SF-268 CNS 17% | SF-539 CNS 12.7% | HCT-15 colon 82% | U251 CNS 11.2%
active: K-562 leukemia 5.05% | MALME-3M melanoma -27.3% | MDA-MB-231 breast -5.49% | RXF 393 renal 3.02% | SF-295 CNS 4.45% | UACC-257 melanoma -9.42% | M14 melanoma 3.06% | HT29 colon 3.72% | SNB-75 CNS -6% | SNB-19 CNS 7.24% | PC-3 prostate 5.35% | SK-MEL-5 melanoma -91.9% | UACC-62 melanoma -46.7% | LOX IMVI melanoma -63.8% | SK-MEL-28 melanoma 9.91%

COc1cc2c(cc1C)NC(=O)/C2=C\c1c[nH]c2ccccc12
inactive: DU-145 prostate 78.6% | K-562 leukemia 40.6% | MALME-3M melanoma 75.9% | MDA-MB-231 breast 60.8% | RXF 393 renal 47% | SF-268 CNS 81.6% | SF-295 CNS 26.4% | SF-539 CNS 69.7% | UACC-257 melanoma 90% | M14 melanoma 80.9% | HCT-15 colon 58.4% | HT29 colon 35.4% | SNB-75 CNS 37.9% | SNB-19 CNS 84.7% | U251 CNS 61.5% | PC-3 prostate 53.3% | SK-MEL-5 melanoma 73.8% | UACC-62 melanoma 77.9% | LOX IMVI melanoma 44.9%

O=C(C(=O)c1cccnc1)c1cccnc1
inactive: DU-145 prostate 121% | K-562 leukemia 110% | MALME-3M melanoma 118% | MDA-MB-231 breast 99.7% | RXF 393 renal 136% | SF-268 CNS 95.8% | SF-295 CNS 116% | SF-539 CNS 99.3% | UACC-257 melanoma 95% | M14 melanoma 96.3% | HCT-15 colon 120% | HT29 colon 108% | SNB-75 CNS 107% | SNB-19 CNS 110% | U251 CNS 112% | PC-3 prostate 107% | SK-MEL-5 melanoma 105% | UACC-62 melanoma 102% | LOX IMVI melanoma 100% | SK-MEL-28 melanoma 135%

Cc1n(Cc2ccc3ccccc3n2)cc[n+]1Cc1ccc2ccccc2c1
inactive: DU-145 prostate 26.6% | K-562 leukemia 11.5% | SF-268 CNS 20.8% | SF-539 CNS 14.3% | M14 melanoma 18.2% | HCT-15 colon 86.8% | U251 CNS 14% | PC-3 prostate 10.4% | SK-MEL-28 melanoma 16.1%
active: MALME-3M melanoma -30.2% | MDA-MB-231 breast 2.1% | RXF 393 renal 9.37% | SF-295 CNS 9.7% | UACC-257 melanoma -15.1% | HT29 colon 6.64% | SNB-75 CNS -2.2% | SNB-19 CNS 7.14% | SK-MEL-5 melanoma -87.6% | UACC-62 melanoma -26.6% | LOX IMVI melanoma -43.7%

CCSc1ccc([C@@H]2[C@@H](O)C(=O)N2c2cc(OC)c(OC)c(OC)c2)cc1
inactive: DU-145 prostate 12.5% | MALME-3M melanoma 71% | MDA-MB-231 breast 23.6% | RXF 393 renal 35.9% | SF-268 CNS 31.4% | SF-295 CNS 18.1% | UACC-257 melanoma 66.5% | M14 melanoma 10.4% | HCT-15 colon 14.1% | SNB-75 CNS 85.8% | SNB-19 CNS 35.5% | U251 CNS 21% | PC-3 prostate 28.1% | UACC-62 melanoma 40.4% | LOX IMVI melanoma 25.9% | SK-MEL-28 melanoma 71%
active: K-562 leukemia 7.65% | SF-539 CNS 1.7% | HT29 colon 9.27% | SK-MEL-5 melanoma 0.317%

Cc1c(-c2ccc(-c3ccccc3F)cc2)nc2ccc(F)cc2c1C(=O)O
active: LOX IMVI melanoma 9.11%
inactive: DU-145 prostate 42.5% | K-562 leukemia 26.3% | MALME-3M melanoma 62.8% | MDA-MB-231 breast 65.2% | RXF 393 renal 37.2% | SF-268 CNS 50.7% | SF-295 CNS 22.8% | SF-539 CNS 29% | UACC-257 melanoma 19.8% | M14 melanoma 53.7% | HCT-15 colon 29% | HT29 colon 28.3% | SNB-75 CNS 60.9% | SNB-19 CNS 41% | U251 CNS 31.9% | PC-3 prostate 33.2% | SK-MEL-5 melanoma 40.4% | UACC-62 melanoma 39.5%

CC(=O)OC1Oc2cc(C)c(C)cc2-c2oc(=O)c(-c3ccc(F)cc3)cc21 (stereo not given)
inactive: DU-145 prostate 75.8% | MALME-3M melanoma 65.3% | MDA-MB-231 breast 77.7% | SF-268 CNS 55.5% | SF-295 CNS 80.5% | SF-539 CNS 72.7% | UACC-257 melanoma 96% | M14 melanoma 38.5% | HCT-15 colon 46.6% | HT29 colon 16.1% | SNB-75 CNS 77.9% | SNB-19 CNS 90.5% | U251 CNS 53.5% | PC-3 prostate 60.2% | SK-MEL-5 melanoma 55.2% | UACC-62 melanoma 49.8% | LOX IMVI melanoma 60.2% | SK-MEL-28 melanoma 64.2%
active: K-562 leukemia 6.83% | RXF 393 renal -1.93%

CCOC(=O)C1=C(C)NC(SCc2nnc(-c3ccc(Cl)cc3)o2)=NC1c1ccc(Cl)cc1 (stereo not given)
inactive: DU-145 prostate 87.2% | K-562 leukemia 55.8% | MALME-3M melanoma 81.7% | MDA-MB-231 breast 62.7% | RXF 393 renal 67.7% | SF-268 CNS 86% | SF-295 CNS 74.1% | SF-539 CNS 87.7% | UACC-257 melanoma 86.9% | M14 melanoma 69.3% | HCT-15 colon 67.6% | HT29 colon 75.2% | SNB-75 CNS 73.7% | SNB-19 CNS 73% | U251 CNS 73.9% | PC-3 prostate 48.8% | SK-MEL-5 melanoma 40.9% | UACC-62 melanoma 49.9% | LOX IMVI melanoma 76.9% | SK-MEL-28 melanoma 79.8%
